Bioassay records from PubChem BioAssay.
FBPA coupling cs – coupling enzyme interference in Giardia aldolase counter-screen | activity change, negative = inhibition, % at 58.2 µM, hits read low | actives 0.67% (n = 290,000) | coupling enzyme system counterscreen, AmpLite Red fluorescence; in the data active = activity change below about -30%
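Fluorescence at 525 nm excitation and 598 nm emission measured inhibition of the coupled detection system without aldolase. Compounds (at 57.5 uM final) were preincubated 10 min at room temperature with coupling enzyme reagent before a 20 min substrate/AmpLite Red step.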
NPSR antagonist – blocks cAMP signaling of the human neuropeptide S receptor. Q6W5P4. CHO-NPSR cells, cAMP TR-FRET, antagonist mode. Potency, µM (titrated, usually from 38.3 µM), inactives show top-dose activity change, negative = inhibition, usual class: inhibitors. actives 1% (n = 220,000). AID 1461; active = well fitted curve in the direction sought with a large enough effect; inconclusive = small, poorly fitted or top-dose-only effect, or another doubt; inactive = no such curve, though single readings can be large; an effect the other way counts as inactive or inconclusive; note: potency is the fitted concentration of half-maximal effect; nearly all actives have a fitted effect of over 50% in size
GoLoco inh red – inhibitors of human Gai1-RGS12 GoLoco interaction (red fluorophore); Potency, µM (doses to about 61.6 µM), for inactives: at the top dose activity, negative = inhibition, most hits filed as inhibitors; Gai1:RGS12 GoLoco peptide FP, rhodamine, 10 min; actives 0.44% (n = 230,000); AID 880; P63096; active = well fitted inhibition curve with a large enough effect, not every such curve was filed as active; inactive = no such curve, though single readings can be large or run the other way; note: potency is the fitted concentration of half-maximal effect; nearly all actives have a fitted effect of over 30% in size
ALDH1A1 inh – blocks purified human ALDH1A1 activity. P00352. Purified ALDH1A1, NADH fluorescence, propionaldehyde substrate. Potency, µM (highest dose often 75.3 µM), for inactives: at the top dose activity, negative = inhibition, hits mostly inhibitors. actives 7.3% (n = 220,000). AID 1030;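 note: potency is the fitted concentration of half-maximal effect; plate controls were no enzyme wells and a reference inhibitor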
Target sequence (P00352 whole entry, looked up): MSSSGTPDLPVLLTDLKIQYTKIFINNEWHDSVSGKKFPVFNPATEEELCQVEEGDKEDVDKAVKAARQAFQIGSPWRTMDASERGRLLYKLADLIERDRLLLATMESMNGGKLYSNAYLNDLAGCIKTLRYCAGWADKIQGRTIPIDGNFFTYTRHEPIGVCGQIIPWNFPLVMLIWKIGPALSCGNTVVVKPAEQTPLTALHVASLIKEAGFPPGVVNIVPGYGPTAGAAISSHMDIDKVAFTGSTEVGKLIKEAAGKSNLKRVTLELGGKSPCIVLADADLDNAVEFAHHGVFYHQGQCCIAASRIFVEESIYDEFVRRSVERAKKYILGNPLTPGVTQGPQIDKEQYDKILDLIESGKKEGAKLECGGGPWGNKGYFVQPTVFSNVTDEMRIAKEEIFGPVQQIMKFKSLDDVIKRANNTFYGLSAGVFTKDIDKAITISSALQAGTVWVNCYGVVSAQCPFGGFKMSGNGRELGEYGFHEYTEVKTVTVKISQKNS
JMJD2E inh – blocks human JMJD2E demethylase activity; B2RXH2; JMJD2E catalytic domain, FDH-coupled NADH fluorescence (FDH is formaldehyde dehydrogenase); Potency, µM (top dose mostly 57.1 µM), inactives show at the highest dose activity change, negative = inhibition, usual class: inhibitors; actives 1.6% (n = 230,000); AID 2147;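 note: potency is the fitted concentration of half-maximal effect; 0% = wells with enzyme and -100% = buffer wells without enzyme; nearly all actives have a fitted effect of over 50% in size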
Sfp inh – inhibitors of Bacillus subtilis Sfp phosphopantetheinyl transferase. Q9F4F7. Biochemical Sfp PPTase activity, qHTS. Potency, µM, for the others: largest response in the series, negative = inhibition, usual class: inhibitors. actives 3.5% (n = 310,000). AID 1490; active = well fitted curve in the direction sought with a large enough effect; inconclusive = small, poorly fitted or top-dose-only effect, or another doubt; inactive = no such curve, though single readings can be large; an effect the other way counts as inactive or inconclusive;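 note: the enzyme is Sfp with the accession as filed and its product quenches rhodamine fluorescence; potency is the fitted concentration of half-maximal effect; 0% = enzyme reaction without inhibitor and -100% = no enzyme wells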
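Compounds were incubated with enzyme (final 15 nM) for 15 min at room temperature before substrate addition started the reaction. Fluorescence at 525 nm excitation, 598 nm emission was recorded immediately and after 30 minutes.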
* hit, by the source's call; ? = inconclusive; nt = not tested or not shown; [ ] = remark or other dose. Only some compounds are listed: those with a hit (about 8.5% of all), similar ones and a draw of the others. Unless noted, calls come from the whole dose curve; as a rule, active = well fitted inhibition curve with a large enough effect (not every such curve was filed as active); inconclusive = small, poorly fitted or top-dose-only effect, or another doubt; inactive = no such curve, though single readings can be large or run the other way. Unless noted, % is set by controls: 0 for no effect and ±100 for the full control effect.

SMILES	FBPA coupling cs	NPSR antagonist	GoLoco inh red	ALDH1A1 inh	JMJD2E inh	Sfp inh
Cc1ccc(NC(=O)CN2C(=O)S/C(=C/c3ccc(-c4cc(C(=O)O)ccc4C)o3)C2=O)cc1C	7	-10%[46.1 µM]	13%	?	?	56µM*
CC(C)n1c(SCC(=O)Nc2nncs2)nnc1-c1ccco1	nt	nt	nt	nt	nt	20µM*
CNC(=O)c1ccc(NC(=O)CC23CC4CC(CC(C4)C2)C3)cc1	2	nt	nt	nt	nt	6%
CCOC(=O)C1=C(c2ccccc2)NC(=O)N(C(C)=O)C1c1cccc([N+](=O)[O-])c1 (stereo not drawn)	-1	-9%	8%	-4%	-4%	3%
CCN(CC)CCCNC(=O)Cn1cnc2sc(C)c(S(=O)(=O)N3CCC(C)CC3)c2c1=O	0	nt	nt	nt	nt	-17%
O=C(NCc1cccnc1)c1cccnc1-c1nc2ccccc2s1	-11	-10%[46.1 µM]	7%	20µM*	?	-11%
Cc1onc(-c2c(F)cccc2Cl)c1C(=O)O/N=C(\N)c1ccc([N+](=O)[O-])o1	0	53%	-1%	7.9µM*	-8%	11%
CN1CCN(c2ccccc2NC(=O)c2ccc(N3CCCCC3)c([N+](=O)[O-])c2)CC1	-3	-32%	4%	22µM*	-2%	?
O=C(CSc1nnc(CNC(=O)c2ccco2)o1)Nc1ccccc1	4	5%	-5%	7%	0%	8%
Cc1cc(NC(=O)Nc2ccc(N(C)C)cc2)c2cc(F)cc(F)c2n1	-1	nt	-10%	-7%	?	?
S=C(Nc1ccccc1Cl)NC1CCN(Cc2ccccc2)CC1	6	33%	0%	?	5%	7%
O=C(Nc1ccccc1)N1CC2(CCN(S(=O)(=O)c3ccccc3)CC2)C1	1	nt	-4%	-8%	nt	15%
COc1ccc(Oc2cnn(-c3ccccc3)c(=O)c2Br)cc1	3	-23%	-13%	25µM*	4%	-10%
Cc1ccc(C(=O)O)cc1NC(=O)CCc1ccccc1	5	25%	-8%	8%	-6%	19%
CCN(CC)c1ccc(/C=N/N=C(N)N)c(O)c1	-3	-6%	45%	?	?	6%
COc1ccccc1Nc1n[nH]c(=S)s1	0	-18%	-4%	3.5µM*	20µM*	79µM*
Cc1nnc(SCC2=C(C(=O)O)N3C(=O)C(NC(=O)c4cc(F)c(F)cc4Cl)C3SC2)s1 (stereo not drawn)	2	5%	-2%	-11%	-9%	50µM*
Cc1ccc(S(=O)(=O)CCC(O)c2ccc(Cl)cc2)cc1 (stereo not drawn)	-1	nt	nt	nt	nt	5%
Clc1cccc(-c2nnc3sc(-c4ccc5c(c4)OCO5)nn23)c1	3	-2%[46.1 µM]	nt	20µM*	2%	32µM*
Cc1ccccc1-c1cncnc1N(C)Cc1ccco1	-1	nt	-17%	-14%	?	50µM*
CC(=O)N1CCc2[nH]c3ccc(C)cc3c2C1	-2	nt	nt	nt	nt	-18%
Cc1occc1C(=O)NCc1ccc(C(=O)O)o1	-3	-12%[46.1 µM]	1%	-4%	-5%	50µM*
COc1ccccc1C(=O)Nc1cc(C)on1	1	nt	nt	nt	nt	17%
Cc1ccc(NCc2nnc(SCC(=O)N3CCc4ccccc43)n2C)cc1	3	3%[46.1 µM]	3%	8.9µM*	2%	7%
O=C(NNc1c(Cl)cccc1Cl)c1cccs1	0	-17%	-8%	25µM*	12%	6%
SMILES	FBPA coupling cs	NPSR antagonist	GoLoco inh red	ALDH1A1 inh	JMJD2E inh	Sfp inh
Cc1cc2cc(CCNC(=O)c3ccc(Br)o3)c(=O)[nH]c2cc1C	-5	6%[46.1 µM]	22%	?	?	28µM*
CCOC(=O)c1c(CSc2ccccc2)n(C)c2ccc(O)c(CN3CCOCC3)c12	-12	7.9µM*	6%	-13%	-2%	-37%
Cc1ccc(S(=O)(=O)Oc2ccc(/C=C(/NC(=O)c3ccccc3)C(=O)NCCC(=O)O)cc2)cc1	5	-5%	-1%	2.5µM*	-21%	5%
CCCN(CCO)CCCc1ccccc1	1	6%[46.1 µM]	4%	-9%	?	?
O=C(O)C1CCCN1S(=O)(=O)c1ccc(Br)s1 (stereo not drawn) (tested in a mixture with another compound)	6	-8%[46.1 µM]	1%	-9%	-9%	21%
Cc1cc(C(=O)NC2CCCCC2)c(C)n1-c1ccc(F)cc1	-9	-20%	104%	14µM*	-3%	7%
CCOC(=O)c1sc2nc(-c3ccco3)c3c(c2c1N)CC(C)(C)OC3	-3	10µM*	-9%	?	?	8.9µM*
COc1ccc(C2C=C(C34CC5CC(CC(C5)C3)C4)NC(=S)N2)cc1 (stereo not drawn)	1	-38%	9%	4µM*	?	2%
Cc1ccc(S(=O)(=O)/N=C2\C=C(Nc3cccc(C(=O)O)c3)C(=O)c3ccccc32)cc1	-47*	nt	nt	nt	nt	-23%
CCC(NC(C)C)C(O)c1ccc(O)c2[nH]c(=O)ccc12 (stereo not drawn)	-3	-5%	7%	-12%	?	-23%
Cc1cccc(N=C2NN=C(c3ccccc3F)CS2)c1C	1	8%	4%	-2%	8%	1%
CCOc1ccc(CCNC(=O)c2ccc3ccccc3n2)cc1OCC	nt	nt	nt	nt	nt	-19%
Cc1cccc(NC(=S)NNC(=O)c2cc3c(s2)CCC(C)C3)c1C (stereo not drawn)	0	10%	-13%	6.3µM*	-5%	5%
Cc1ccc(/C=C/C(=O)c2ccccc(=O)c2O)c(C)c1	-5	-18%	3%	-2%	28µM*	?
CCCCN1C(=O)C2C3C=CC(C2C1=O)C1C2C(=O)N(CCCC)C(=O)C2C31 (stereo not drawn)	6	17%	-24%	6%	0%	-9%
COc1ccccc1N/C(=N/S(=O)(=O)c1ccc(C)cc1)c1ccc(Cl)cc1	-4	?	7%	?	6%	11%
O=c1cc(Cl)[nH]c(=O)n1Cc1ccccc1	7	nt	nt	nt	nt	13%
Fc1ccc2[nH]c3c(N4CCc5ccccc5C4)ncnc3c2c1	3	57%	9%	-14%	?	-2%
